The text below walks through data of PubChem BioAssay AID720517 (National Center for Advancing Translational Sciences (NCATS), 2013).

Records with an inconclusive call do not appear. Active and inactive are the calls of the source. The call rests on the fitted dose curve; in most records, active means well fitted activation curve with a large enough effect; inconclusive means small, poorly fitted or top-dose-only effect; inactive means flat fitted curve, though single readings scatter.

This assay is described as follows: qHTS for Inhibitors of Cell Surface uPA Generation: FP59 Counterscreen for Cherry-picked Compounds. Further: 0% is about no effect. The settings on record: FP59 anthrax toxin cytotoxicity counterscreen, cells; series mostly up to 115 µM; activity (protection from FP59): at the top concentration. In general terms: qHTS replaces the single test concentration by a dilution series.
For the molecule `CCOc1ccc(NS(=O)(=O)c2ccc(C(=O)N3CCC3)cc2)cc1`, the “activity (protection from FP59)” value was -0.726% (inactive).
On to `O=C(NC(=O)c1ccccc1)Nc1cccc(S(=O)(=O)N2CCCCC2)c1`, for which the “activity (protection from FP59)” value was -1.18% (inactive).
Consider `COc1ccc(Cl)cc1NC(=O)CSc1nc(=O)n(CCN(C)C)c2c1CCCC2`, for which the “activity (protection from FP59)” value was -1.62% (inactive).
With `Clc1ccc(C2=NN=C3COc4ccccc4N3C2)cc1`, the “activity (protection from FP59)” value was -1.23% (inactive).
For the molecule `COc1ccc(CCNC(=O)Cn2cccc2C(=O)c2ccccc2)c(OC)c1`, the “activity (protection from FP59)” value is -0.888% (inactive).
`C=CCn1c(C)cc(C(=O)COC(=O)/C=C/c2cccc(OC)c2)c1C`: the “activity (protection from FP59)” value is -0.999% (inactive).
Regarding `Cc1nc(NC2CCCCC2)c2nnn(Cc3ccccc3Cl)c2n1`, the “activity (protection from FP59)” value is 3.83% (inactive).
In the case of `COc1cc(NC(=O)COC(=O)c2cc(S(=O)(=O)N3CCCCC3)ccc2Cl)c(C)cc1[N+](=O)[O-]` it was -1.36% (inactive).
For the molecule `COc1ccc(NS(=O)(=O)c2cc(NS(=O)(=O)c3cc(C(=O)O)ccc3OC)ccc2C)cc1`, the “activity (protection from FP59)” value is -1.08% (inactive).
As for `O=C(C1=C[C@H](c2ccccc2)C[C@H](OCCCCO)O1)N1CCN(Cc2ccc3c(c2)OCO3)CC1`, the figure is -0.646% (inactive); as for `COc1ccc(NC(=O)CCNS(=O)(=O)c2ccccc2F)cc1S(=O)(=O)N1CCOCC1`, -1.16% (inactive).
Take `CCCCn1c(N)c(N(CCC(C)C)C(=O)c2sc3nc4n(c(=O)c3c2C)CCC4)c(=O)[nH]c1=O`: the “activity (protection from FP59)” value was -1.37% (inactive).
With `CCC(C)Sc1nnc(NS(=O)(=O)Cc2ccccc2)s1` (centres undefined), the “activity (protection from FP59)” value is -1.29% (inactive).
With `NC(=O)c1ccccc1NC(=O)CC12CC3CC(CC(C3)C1)C2`, the “activity (protection from FP59)” value is -1.32% (inactive).
Take `Cc1ccc(S(=O)(=O)NCC(=O)OC(C)C(=O)NCc2ccc3c(c2)OCO3)cc1` (centres undefined): the “activity (protection from FP59)” value was -1.44% (inactive).
For `CCN1CCN(C(c2ccccc2)c2nnnn2Cc2ccc3c(c2)OCO3)CC1` (centres undefined), the “activity (protection from FP59)” value is -1.55% (inactive).
In the case of `CCN(CC)CCCn1c2c(c(SCC(=O)Nc3cccc4ccccc34)nc1=O)CCC2` it was -1.61% (inactive); in that of `Cc1ccc(C)c(S(=O)(=O)Nc2ccccc2C(=O)Nc2cc(C)on2)c1`, -0.926% (inactive); in that of `COc1ccc([C@H]2CC(=O)C=C(c3ccc(CNC(=O)OC(C)(C)C)cc3)C2)cc1`, 3.35% (inactive).
In the case of `Cc1ccsc1/C=C(\C#N)C(=O)NC1CCS(=O)(=O)C1` (centres undefined) it was -1.29% (inactive); in that of `CCn1c2ccccc2c2n[nH]c(=S)nc21`, -1.35% (inactive).
In the case of `Cc1ccc2c(c1)N(CC(=O)NCCCc1ccccc1)C(=O)c1cccnc1O2` it was -1.38% (inactive).
As for `Clc1ccc(-c2nc3ccccn3c2CN2CCSCC2)cc1`, the “activity (protection from FP59)” value is 1.45% (inactive).
As for `COc1ccc(CCNC(=O)COC(=O)CNS(=O)(=O)c2ccc(SC)c([N+](=O)[O-])c2)cc1`, the “activity (protection from FP59)” value was -1.44% (inactive).
On to `CCc1ccc(S(=O)(=O)NCCc2cn3cccc(C)c3n2)s1`, for which the “activity (protection from FP59)” value was -1.48% (inactive).
On to `COCCN1C(=O)C(=O)/C(=C(/O)c2ccc(S(=O)(=O)N3CCOCC3)cc2)C1c1cccc([N+](=O)[O-])c1` (centres undefined), for which the “activity (protection from FP59)” value was -1.51% (inactive).
In the case of `O=C(O)c1ccccc1/C=N/NC(=S)NC1CCCCC1` it was -1.18% (inactive); in that of `O=C(CCS(=O)(=O)c1ccc2c(c1)NC(=O)CS2)NCc1cccs1`, -0.809% (inactive).
Take `COc1ccc(/C(C)=N/N2CCOCC2)c(O)c1`: the “activity (protection from FP59)” value was -1.43% (inactive).
In the case of `NC(=O)c1ccc(NC(=O)CN2CCN(S(=O)(=O)c3ccc4ccccc4c3)CC2)cc1` it was 0.185% (inactive).
As for `CCN1CCCCC(=N/O)/C(=N/O)CCCC1`, the figure is -1.44% (inactive).
For `Cc1nc(SCc2nc3ccccc3[nH]2)c2oc3cc([N+](=O)[O-])ccc3c2n1`, the “activity (protection from FP59)” value is -0.853% (inactive).
Turning to `CCOC(=O)Cc1csc(NC(=O)Nc2cccc(OC)c2)n1`, the “activity (protection from FP59)” value is -1.49% (inactive).
As for `Cc1cccn2c(CNCC(C)Oc3cccnc3)c(C(=O)N3CCOCC3)nc12` (centres undefined), the figure is -1.42% (inactive); as for `COc1ccc(C(=O)CC2(C(=O)O)CCCCC2)cc1`, -1.5% (inactive).
As for `C[C@@]12C(=O)N(CC3CCCO3)CC(=O)N1[C@H]1c3cc(Cl)ccc3OC[C@@H]1[C@@H]2c1ccccc1` (some centres undefined), the figure is 4.34% (inactive); as for `Cc1ccnc(NS(=O)(=O)c2ccc(NC(=O)C3C4C=CC(C4)C3C(=O)O)cc2)n1` (centres undefined), -0.562% (inactive).
In the case of `O=C(Nc1ccnn1C1CCN(CCCC2CCCC2)CC1)c1ccccc1`, the “activity (protection from FP59)” value is -1.38% (inactive).
In the case of `O=C(CN(c1ccccc1F)S(=O)(=O)c1ccccc1)Nc1ccc2c(c1)OCCO2` it was -0.778% (inactive).
